Screening results as filed in PubChem BioAssay.
IP6K1 inhibitor: Primary qHTS assay for small molecule inhibitors of Inositol hexaphosphate kinase 1 (IP6K1); AID 1645851, 2021; IP6K1 kinase, ADP-Glo luminescence, 2 h; hits give low values; Inositol hexakisphosphate kinase 1 (Homo sapiens), Q92551; activity change, % (series mostly up to about 58 µM); 140,000 compounds, 0.81% hits; in the data active = activity change below about -25%
Target sequence (Q92551 whole entry, looked up): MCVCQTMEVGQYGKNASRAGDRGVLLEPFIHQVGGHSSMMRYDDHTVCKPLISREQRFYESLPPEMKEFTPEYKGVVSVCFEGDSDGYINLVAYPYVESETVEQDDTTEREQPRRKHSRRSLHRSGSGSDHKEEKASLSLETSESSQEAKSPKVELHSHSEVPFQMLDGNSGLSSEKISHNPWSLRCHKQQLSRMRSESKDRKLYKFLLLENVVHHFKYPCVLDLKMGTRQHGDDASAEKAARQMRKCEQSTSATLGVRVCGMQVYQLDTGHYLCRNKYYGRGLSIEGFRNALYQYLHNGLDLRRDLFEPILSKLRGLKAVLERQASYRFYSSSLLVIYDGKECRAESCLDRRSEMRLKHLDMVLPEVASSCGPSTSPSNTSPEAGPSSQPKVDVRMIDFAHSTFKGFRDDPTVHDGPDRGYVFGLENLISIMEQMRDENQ
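ADP-Glo luminescence measures ADP made by human IP6K1 during a 2 h RT reaction with ATP/IP6 (mix at 1.3 mM/130 uM); top library doses 57.5 and 19.1 uM final.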
KDM5B inhibitor: Primary screen for KDM5B Histone Demethylases FDH-coupled qHTS; Lysine-specific demethylase 5B (Homo sapiens), Q9UGL1; KDM5B demethylase, FDH-coupled NADH fluorescence (FDH is formaldehyde dehydrogenase); Potency, µM (highest dose often 57.7 µM), usual class: inhibitors; 220,000 compounds, 2.6% hits; also: nearly all actives have a fitted effect of over 70% in size
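Inhibition is measured as reduced NADH fluorescence generation from FDH coupling to formaldehyde release. Truncated KDM5BΔAP at 200 nM final acts on H3K4me3 peptide (12.5 µM in substrate mix) in pH 7.5 HEPES buffer with Tween-20, 30 min, room temperature.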
SNCA expr inh: Primary qHTS assay for inhibitors of alpha-synuclein gene (SNCA) expression. 140,000 compounds, 0.17% hits. Potency, µM (top dose mostly 57.2 µM), most hits filed as inhibitors. HEK-293 SNCA-luciferase knock-in, luminescence, 24 h. AID 1671194, 2021; also: nearly all actives have a fitted effect of over 45% in size
SNCA viab count: GF-AFC viability counterscreen for inhibitors of alpha-synuclein gene (SNCA) expression. HEK-293-SNCA-luc viability, GF-AFC fluorescence, 24 h. Potency, µM (top dose mostly 57.1 µM), actives largely listed as cytotoxic. 150,000 compounds, 0.12% hits; also: nearly all actives have a fitted effect of over 30% in size
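Cytotoxicity counterscreen: after 24 h compound treatment of genome-edited SNCA-luciferase HEK-293 cells, live-cell protease substrate GF-AFC read by fluorescence after 30 min; activity scaled between DMSO (0%) and medium-only (-100%), curves Hill-fitted.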
A number is an active result; i = inactive; ? = inconclusive; nt = not tested or not shown; ! = a repeat was not active; [ ] = remark or other dose. Only some compounds are listed: those with a hit (about 2.8% of all), similar ones and a draw of the others. Unless noted, calls follow the shape of the dose curve; as a rule, active = well fitted curve in the direction sought with a large enough effect; inconclusive = small, poorly fitted or top-dose-only effect, or another doubt; inactive = no such curve, though single readings can be large; an effect the other way counts as inactive or inconclusive.

SMILES	IP6K1 inhibitor	KDM5B inhibitor	SNCA expr inh	SNCA viab count
CCOC(=O)C1CCCN(C(=O)c2cc(C(C)(C)C)nc3c2cnn3C)C1 (centres undefined)	i	nt	i	i[12.5 µM]
Cc1ccc2c(C(=O)NCc3cc(F)cc(F)c3)cc(NC(=O)C(C)C)cc2n1	i	22.4µM	i	i
Cn1ccnc1CNc1nccc(-c2cnn(-c3ccccc3F)c2)n1	i	?	i	i
CC(=O)N(C)C1(c2ccccc2)CCN(CCC[C@]2(c3ccc(Cl)c(Cl)c3)CCCN(C(=O)c3ccccc3)C2)CC1	i	nt	1.7µM	2.2µM!
CN1CCOc2c(C(=O)NCc3cccnc3)cc(-c3ccc(O)c(F)c3)cc21	i	?	i	i
CC(=O)NC1(C)CCN(Cc2cnc(-c3ccccc3OCc3ccccc3)s2)CC1	i	40µM	i	i
COc1ccccc1-c1ccc(CN2CCC(NC(=O)c3ccccc3F)C2)cc1 (centres undefined)	i	nt	nt	nt
Cn1ncc2c(Nc3ccccc3)nc(NC3CCCC3)nc21	nt	i	nt	nt
COc1ccc(-c2cc(C(=O)NCc3cnn(C)c3)c3c(c2)N(C)CCO3)cc1	i	35.5µM	?	i
O=c1cc(-c2ccccc2)c2ccc(OCc3ccc(-c4ccccc4)cc3)cc2o1	nt	i	nt	nt
COc1ccc(N2CCN(S(=O)(=O)CCNC(=O)Cc3ccc(-c4ccccc4)cc3)CC2)cc1	-27	i	i	i
COCCN1Cc2ccc(NCc3ccccc3)nc2C(C)(C(=O)Nc2ccc(F)cc2)C1 (centres undefined)	i	?	?	i
OCCC1CCN(c2ccc(-c3nc(CCCc4ccccc4)no3)cn2)CC1	i	i	i	i
COc1ccc(C(C)=O)cc1CC(=O)Oc1cc(Cl)ccc1Cl	nt	i	nt	nt
O=S(=O)(c1ccccc1)N1CC(c2nc(-c3ccncc3)no2)C1	i	nt	i	i
Cc1ccc(C(=O)NCc2nnc3ccc(-c4ccccc4)nn23)s1	i	?	i	i
O=C(Cc1ccccc1F)N1CCN(c2nnc3ccc(Cl)cn23)CC1	i	?	i	i
FC(F)(F)c1cc(-c2cccs2)nc2sc3ccccc3c12	nt	i	nt	nt
COc1ccc(CC(=O)NCCNC(=O)c2cccc(-c3ccc(C(F)(F)F)cc3)c2)cc1	i	nt	i	i[12.5 µM]
COc1cc(O)ccc1CN1CCn2nnc(CCC(=O)N3CCCC3)c2C1	i	14µM	i	i
COCCN1C(=O)[C@@H]2C[C@@H](CN2Cc2ccc3ccccc3n2)Oc2ccccc21	i	32µM	i	i
O=C(NCc1cccc(F)c1)C1(c2ccc(Cl)cc2)CCOCC1	i	nt	nt	nt
O=C(NCc1cccs1)c1cc(Br)cn2ccnc12	i	40µM	i	i
C#CCOc1ccccc1CN1CCN(c2ncc(F)cn2)CC1	i	28.2µM	i	i
COCc1ccc2c(c1)c(OC(C)(C)C(=O)N1CC(O)C1)nn2Cc1ccccc1	i	?	i	i
SMILES	IP6K1 inhibitor	KDM5B inhibitor	SNCA expr inh	SNCA viab count
COc1ccc(-c2ncc3c(n2)OCCN(C)C3=O)cc1OC	i	28µM	i	i
CN(CCO)C[C@@H]1CN(C(=O)c2nc3ccccc3[nH]c2=O)C[C@@H]1CO	i	28µM	?	i
COC[C@@]12CN(Cc3ccccc3)C[C@@H]1C(C)(C)COc1ccc(OC)cc12	i	nt	nt	nt
Cc1noc(C)c1-c1cc2cc(CN(C)C)oc2c(-c2ccc([S+](C)(=O)[O-])cc2)n1	i	40µM	i	i
O=C(NCc1ccc(F)cc1)c1nc2sccn2c1-c1ccncc1	i	nt	i	i
O=[S+]([O-])(c1ccccc1)N1CC2(CCCCN2CC2CC2)Cc2ccccc21 (centres undefined)	i	?	i	i
COc1cccc(CN2Cc3nc(-c4cc5ccccc5o4)ccc3OCC2=O)c1	i	50µM	i	i
COC(=O)N1CCCN(c2nc3ncccc3o2)CC1	i	25µM	i	i
COCCCNC(=O)c1ccc2c(c1)n(Cc1cccc(F)c1)c(=O)c1ccnn12	i	28.2µM	i	i
